From PubChem BioAssay (NCI)
The panel holds about 83,000 compounds, 20% with a hit somewhere; the sample as a whole holds those more often.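 Results are percent growth after 48 hours of single-concentration exposure. 100 means growth as in untreated cells, lower positive values show inhibition; negative values down to -100 show cell death.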 Unmarked numbers belong to inactive results. The source made the active and inactive calls. Rule for the calls: active = growth percent below 10; inactive = the rest.

Test system: SW-620 colon
Test: NCI-60 one-dose screen, 48 h (100 = growth as untreated, 0 = no growth, -100 = all killed)
Settings: 10 µM

Row | SMILES | growth
1 | CCN1CCN(Cc2ccc(C(=O)Nc3cccc(-c4cn(-c5ccc6oc(=O)ccc6c5)nn4)c3)cc2C(F)(F)F)CC1 | -100% (active)
2 | CN1C(=O)N(C)C2SC(N/N=C/c3cccs3)=NC21 (centres undefined) | 15.4%
3 | CC(=O)Nc1ccc(-c2cn(-c3cccc(C(=O)Nc4cc(CN5CCOCC5)cc(C(F)(F)F)c4)c3)nn2)cn1 | -72.6% (active)
4 | Cc1cc(C)cc(Oc2cccc(-c3c(C)nnn3C3CCN(CCN(C)C)CC3)n2)c1 | 45.9%
5 | CC1=C(c2cc(-c3ccc(Cl)cc3)c(C#N)c(N)n2)C(c2ccccc2)NC(=S)N1 (centres undefined) | 45.7%
6 | Cc1ccc(-c2nc3ccc(C(=O)N=Nc4c(O)[nH]c5ccc(Br)cc45)cc3[nH]2)cc1 | 7.03% (active)
7 | O=C(Nc1ccc(I)cc1F)c1cc(-c2ccc(F)cc2F)ccc1O | 10.1%
8 | CN1CCc2c(sc3ncnc(N/N=C/c4ccc5ccccc5c4)c23)C1 | 22.9%
9 | COc1cc2c3c(n(CCCN4CCOCC4)c(=O)c2cc1OC)-c1nc2c(cc1C3=O)OCO2 | 22.2%
10 | Cn1c(O)c(N=Nc2nc(-c3cc4ccccc4oc3=O)cs2)c2cc(Br)ccc21 | 99.8%
11 | COc1ccc(CCN2C(=O)/C(=C/c3csc(C#N)n3)SC2=S)cc1OC | -20.5% (active)
12 | COc1ccc2c3nc4cc(C)c(C)cc4nc3n(CCN(C)C)c2c1 | -51.6% (active)
13 | C=C1CCC2C3(C)COC(c4c(F)cccc4F)OC3CCC2(C)C1CC(O)C1=CCOC1=O (centres undefined) | 3.41% (active)
14 | Cc1cccc2cc(-c3cc(-c4ccccc4)nc(=S)[nH]3)c(Cl)nc12 | 92%
15 | COc1ccc(/C=C/C(=O)c2ccc(N3CCN(C)CC3)cc2)c(C(F)(F)F)c1 | -80% (active)
16 | Cc1cccc(NC(=O)CSc2nc3ccc(F)cc3c(=O)n2-c2ccc(Cl)cc2)c1C | 80.1%
17 | CC1(c2ccccc2)NC(=O)N(CC(=O)Nc2ccc(C(=O)/C=C/C=C/c3ccccc3)cc2)C1=O (centres undefined) | 48.3%
18 | CCOP(=O)(OCC)O[C@H]1CC[C@]2(C)[C@H]3CC[C@@H]4[C@@H]([C@](C)(O)CCC=C(C)C)CC[C@@]4(C)[C@]3(C)CC[C@H]2C1(C)C | 14.9%
19 | COc1cccc(-c2ccnc(/N=C(\N)Nc3ccc(S(=O)(=O)Nc4nc(C)cc(C)n4)cc3)n2)c1 | 105%
20 | COc1ccc2[nH]c(=O)c(CSc3cccc(N)c3)cc2c1 | 25%
21 | C/C(=N\N=C\c1ccc(Cl)c([N+](=O)[O-])c1)c1ccc2c(c1)Nc1ccccc1S2 | 6.06% (active)
22 | COc1cc(-c2nc3cc(Cl)c(Cl)cc3[nH]2)ccc1OCc1nnc(-c2ccc(Br)cc2)o1 | 21.6%
23 | O/N=C(\CSc1nnc(-c2c[nH]c3ccccc23)n1-c1ccccc1)c1ccc(Cl)cc1 | -37% (active)
24 | CCOc1ccc(Nc2nc3ccccc3nc2Nc2ccc(OCC)cc2)cc1 | 75.5%
